One may read the Inhibition as how much of the control response was suppressed. A low value points to a response near the control.

Holding throughout (format): functional
For assay [1], the system named is Plasmodium falciparum. As to the kind of experiment: GSK_TCMDC: Inhibition of Plasmodium falciparum 3D7 in whole red blood cells, using parasite LDH activity as an index of growth. Test compounds present at 2uM.
Assay [2] relates to Plasmodium falciparum. Kind of assay: GSK_TCMDC: Inhibition of Plasmodium falciparum Dd2 in whole red blood cells, using parasite LDH activity as an index of growth. Test compounds present at 2uM.
The subject of another assay is HepG2. Kind of assay: GSK_TCMDC: Percent inhibition of human HepG2 cell line. Test compounds present at 10uM.

Molecules are shown by their SMILES.

Consider `Nc1nc2c(ncn2COC(COCc2ccccc2)COCc2ccccc2)c(=O)[nH]1.Nc1nc2ncn(COC(COCc3ccccc3)COCc3ccccc3)c2c(=O)[nH]1`, for which the values for the Inhibition in the assay on Plasmodium falciparum [1], with Plasmodium falciparum [2] and with HepG2 were 86%, 57% and 18%, respectively.
`CCNc1cc(C(=O)N[C@@H](Cc2ccccc2)[C@H](O)CNC2CCC(C)(C)C2)cc(N2CCCCS2(=O)=O)c1.Cl` (stereo partly drawn): the Inhibition with Plasmodium falciparum [1] is 96%; in the assay with Plasmodium falciparum [2] it was 98%; with HepG2, 3%.
On the same counts, the results for `COCCOc1ccc(C(F)(F)F)cc1NC(=O)Cc1c(F)cccc1Cl` are 88%, 74% and 18%.
Take `COc1ccc2nccc([C@@H](O)CN3CCC(NCc4nc5ccccc5[nH]4)CC3)c2c1.O=C(O)C(=O)O`: the Inhibition is listed as 92% with Plasmodium falciparum [1], 2% with Plasmodium falciparum [2] and 41% in the assay on HepG2.
For `Br.CC1(C)NC(N)=NC(=N)N1OCCCOc1cc(Cl)ccc1Cl`, in that order: 96%, 96% and 64%.
Turning to `COc1ccc2nccc([C@@H](O)CN3CCC(NC(=O)C(c4cccs4)N4CCN(c5ccc(F)cc5)CC4)CC3)c2c1` (stereo partly drawn), the values for the Inhibition in the assay with Plasmodium falciparum [1], with Plasmodium falciparum [2] and with HepG2 were 97%, 45% and 9%, respectively.
For `CN1CCC[C@H]1COc1ccc(CN2CC[C@H](NC(=O)c3ccc(Cl)c(Cl)c3)C2)cc1Br.O=C(O)C(F)(F)F`, in that order: 100%, 20% and 81%.
For `Cc1cc2c(NC(=O)NC3CCN(Cc4ccc(Cl)c(Cl)c4)CC3)cccc2cn1.Cl`, the Inhibition in the assay with Plasmodium falciparum [1] was determined as 100%; in the assay with Plasmodium falciparum [2] it was 41%; in the assay with HepG2, 11%.
Turning to `COc1cc2nc(Nc3ccc(N4CCOCC4)cc3)nc(N)c2cc1OC.Cl`, the Inhibition is 95% in the assay on Plasmodium falciparum [1], 10% in the assay on Plasmodium falciparum [2] and 8% with HepG2.
For `CCCCCc1ccc(N2C(N)=NC(N)=NC2(C)C)cc1.Cl`, in that order: 95%, 1% and 59%.
For `CCOC(=O)c1nc(-c2cc(Cl)nc(Cl)c2)[nH]c1NC(=S)NCCCN1CCOCC1`, in that order: 89%, 71% and 13%.
For `Nc1nccc2ccc(Oc3ccncc3)cc12`, the Inhibition with Plasmodium falciparum [1] is on record as 91%; in the assay with Plasmodium falciparum [2], 81%; in the assay on HepG2 it was 0%.
Take `COc1cc(C(F)(F)F)cc2[nH]c(CNCCCNc3nc4ccccc4[nH]3)cc12`: the Inhibition in the assay on Plasmodium falciparum [1] worked out at 100%; with Plasmodium falciparum [2], 2%; in the assay with HepG2, 59%.
Turning to `Cl.O=S(=O)(c1ccc(OCc2ccc(Cl)cc2)cc1)c1cc2c(cc1O)CCN(C1CCC1)CC2`, the results for the Inhibition in the assay with Plasmodium falciparum [1], in the assay on Plasmodium falciparum [2] and in the assay with HepG2 were 99%, 63% and 11%, respectively.
Turning to `Nc1nc(N)c2c3c(cnc2n1)CCCC3`, the Inhibition in the assay with Plasmodium falciparum [1] is 95%; in the assay with Plasmodium falciparum [2], 0%; in the assay with HepG2, 61%.
For the compound `CS(=O)(=O)CCNCc1nc(-c2ccc3c(Nc4ccc(F)c(O)c4)ccnc3c2)cs1`, the results for the Inhibition with Plasmodium falciparum [1], with Plasmodium falciparum [2] and in the assay on HepG2 were 95%, 84% and 0%, respectively.
Take `FC(F)(F)c1cccc(CNC2CCN(CC3CCCCC3)CC2)c1.O=C(O)C(F)(F)F`: the Inhibition in the assay on Plasmodium falciparum [1] came out at 100%; with Plasmodium falciparum [2], 12%; with HepG2, 0%.
On the same counts, the results for `CC(C)(CNC(=O)C1CCN(CC2CCCCC2)CC1)c1nc(-c2ccc(Cl)c(O)c2)c(-c2ccncc2)[nH]1.Cl` are 98%, 31% and 0%.
Turning to `Cc1c(O)cccc1Nc1ccnc2ccc(C(F)(F)F)cc12.Cl`, the Inhibition with Plasmodium falciparum [1] was found to be 96%; with Plasmodium falciparum [2], 51%; with HepG2 it was 0%.
Take `COc1ccc(CNCC(C)(C)c2nc(-c3ccc(Cl)c(O)c3)c(-c3ccncc3)[nH]2)cc1.Cl`: the Inhibition with Plasmodium falciparum [1] was found to be 100%; with Plasmodium falciparum [2], 99%; in the assay with HepG2 it was 76%.
For the compound `Cc1cc(NCCC(=O)Nc2ccccc2)nc(NCC2CCCCC2)n1.O=C(O)C(F)(F)F`, the Inhibition in the assay on Plasmodium falciparum [1] was 100%; in the assay on Plasmodium falciparum [2], 62%; in the assay on HepG2, 14%.
Regarding `Oc1c(C=Nn2cnnc2)sc2ccccc12`, the values for the Inhibition in the assay with Plasmodium falciparum [1], in the assay on Plasmodium falciparum [2] and with HepG2 were 93%, 68% and 0%, respectively.
On the same counts, the results for `c1ccc(Oc2ccc(Nc3ccnc(Nc4ccc(CN5CCOCC5)cc4)n3)cc2)cc1` are 92%, 38% and 46%.
Turning to `CON(CCCN(C)C)C(=N)N.Cl`, the Inhibition in the assay on Plasmodium falciparum [1] was found to be 92%; with Plasmodium falciparum [2], 0%; in the assay on HepG2 it was 3%.
As for `O=C(/C=C/c1ccc(C(F)(F)F)cc1)NCCCCCN1CCCN(C(=O)Nc2cccc(Cl)c2)CC1`, the Inhibition is on record as 92% with Plasmodium falciparum [1], 3% with Plasmodium falciparum [2] and 16% with HepG2.
On the same counts, the results for `COc1ccc(C(=O)Nc2ccc3nc(N4CCCCC4)cc(C)c3c2)cc1OC` are 92%, 7% and 15%.
With `COc1ccc(-c2ccc(NC(=O)c3ccccc3)cc2)cc1CN1CCCN(C)CC1.O=C(O)C(F)(F)F`, the Inhibition in the assay with Plasmodium falciparum [1] was 92%; with Plasmodium falciparum [2], 17%; with HepG2, 24%.
For `O=C(NC1CCCCN(Cc2ccccc2O)C1)c1ccc(Cl)c(Cl)c1.O=C(O)C(F)(F)F` (stereo not drawn), in that order: 96%, 96% and 0%.
Turning to `CC(C)CNCc1cccc(-c2ccccc2CN(C(=O)NCCc2ccccc2)C2CCN(Cc3ccccc3)CC2)c1.O=C(O)C(F)(F)F`, the Inhibition was 89% in the assay on Plasmodium falciparum [1], 82% in the assay on Plasmodium falciparum [2] and 42% with HepG2.
Turning to `C=CCN1CCC(N(Cc2cccc(Oc3ccccc3)c2)C(=O)C(c2ccccc2)c2ccccc2)CC1`, the Inhibition stood at 87% in the assay with Plasmodium falciparum [1], 79% in the assay on Plasmodium falciparum [2] and 7% in the assay with HepG2.
On to `O=C(Nc1cccc(-c2nn3ccccc3c2-c2ccnc(Nc3ccc(C(=O)N4CCOCC4)cc3)n2)c1)c1c(F)cccc1F`, for which the Inhibition with Plasmodium falciparum [1] is reported as 99%; in the assay on Plasmodium falciparum [2], 97%; in the assay on HepG2, 72%.
